Assay outcomes deposited in PubChem by several laboratories.
Only some compounds are listed: those with a hit (about 2% of all), similar ones and a draw of the others.
COUP-TFII inh: inhibitors of human COUP-TFII (NR2F2); P24468; HEK293T NGFI-A luciferase reporter, luminescence; inhibition, % at 8.6 µM; 370,000 compounds, 0.7% hits; AID 686940;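 active = inhibition above a per-plate cutoff, mean inhibition of test wells between control levels plus 3 SD, cut at about 38% in these data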;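 note: cells cotransfected with COUP-TFII expression vector driving the NGFI-A reporter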
Jurkat NFkB inh: inhibitors of the PMA/ionomycin-induced NF-kB reporter in Jurkat cells. PMA/ionomycin-induced NF-kB luciferase reporter, luminescence. inhibition, % at 4 µM. 330,000 compounds, 0.53% hits. AID 435003; in the data active = inhibition above about 50%
GalR3 antagonist: antagonists of human GalR3. O60755. AID 651719. 360,000 compounds, 0.44% hits. HEK293 GalR3-CNG cAMP membrane potential fluorescence; galR3 body fused to GalR1 C-terminus. inhibition, % at 3 µM;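 active = inhibition above the screen-wide average plus 3 SD, cut at about 13% in these data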;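 note: forskolin and galanin both at EC90 stimulate the cells; cAMP rise reported by CNG channel membrane potential dye signal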
Target sequence (O60755 1-299 limits assumed): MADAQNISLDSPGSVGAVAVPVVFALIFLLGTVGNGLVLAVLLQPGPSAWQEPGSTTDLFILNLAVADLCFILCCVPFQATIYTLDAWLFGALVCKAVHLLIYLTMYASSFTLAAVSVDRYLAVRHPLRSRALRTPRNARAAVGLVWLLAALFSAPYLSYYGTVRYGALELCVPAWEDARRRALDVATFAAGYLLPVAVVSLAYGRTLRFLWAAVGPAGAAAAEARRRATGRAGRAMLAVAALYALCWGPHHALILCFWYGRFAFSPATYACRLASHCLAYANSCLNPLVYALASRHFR
Gli-Sufu antag: antagonists of Gli-Sufu signaling; AID 588413; inhibition, % at 5 µM; 340,000 compounds, 0.74% hits; Sufu-KO-LIGHT fibroblasts, Gli luciferase reporter luminescence;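 active = inhibition above about 55%, limit read from the data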
697 NFkB inh: inhibitors of the PMA/ionomycin-induced NF-kB reporter in 697 B cells; 697 B-cell NF-kB luciferase reporter, 16 h; inhibition, % at 4 µM; 330,000 compounds, 0.33% hits; AID 435022; in the data active = inhibition above about 35%
Gli-Sufu confirm: Gli-SUFU antagonism confirmation, single concentration | shares compounds with Gli-Sufu antag | Sufu-KO-LIGHT cells, Gli luciferase reporter, luminescence | inhibition, % at 5 µM | 2,500 compounds, 40% hits | AID 602428;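 active = mean inhibition at 5 µM reaching about 45%, limit read from the data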
Gli cytotox: cytotoxic in Gli-SUFU antagonist counter-screen. shares compounds with Gli-Sufu antag. cytotoxicity, % at 5 µM. AID 651994. Sufu-KO-LIGHT cells cytotoxicity, ATP luminescence. 2,500 compounds, 32% hits;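 active = mean cytotoxicity at 5 µM above about 25%, limit read from the data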;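 note: cells exposed to compound overnight for roughly 16 to 18 hours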
Wnt3a counter: counter-screen for Gli-SUFU antagonists: Wnt3a reporter inhibition; shares compounds with Gli-Sufu antag; Wnt-LIGHT cells, Wnt3a-driven luciferase reporter, luminescence; inhibition, % at 6.25 µM; 2,500 compounds, 20% hits; AID 651995;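 active = mean inhibition above about 25%, limit read from the data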
A number is an active result; - = inactive; . = no result given.

SMILES	COUP-TFII inh	Jurkat NFkB inh	GalR3 antagonist	Gli-Sufu antag	697 NFkB inh	Gli-Sufu confirm	Gli cytotox	Wnt3a counter
CC(C)(C)c1ccc(OCCCN2CCCC2)cc1	-	-	-	57	-	-	-	-
Cc1ccc(C)c(-c2csc(NC(=O)C3=COCCO3)n2)c1	-	-	-	63	-	63	-	-
COc1ccc(Cn2ccc3ccc(-c4ccc5ccn(Cc6ccccc6F)c5c4)cc32)cc1	-	.	.	.	.	.	.	.
Cc1c(C)n(C)c2ccc(C(=O)NCCN3CCOCC3)cc12	-	-	-	-	-	.	.	.
CCn1c(C)c(C)c2cc(C(=O)NCCN3CCOCC3)ccc21	-	-	-	57.7	-	-	-	-
CCn1cc(C(=O)NCCN(C)CCc2ccccc2)c(=O)c2cc(S(=O)(=O)N(C)C)ccc21	-	-	-	69	-	-	-	-
COC(=O)C[C@@H]1CC[C@H]2[C@@H](COc3ccc(NC(=O)c4cc(C)on4)cc3C(=O)N2C)O1	-	.	.	.	.	.	.	.
COc1ccc(Br)cc1C(=O)NC(=S)Nc1ccc(CN2CCOCC2)cc1	-	-	-	-	-	-	-	-
COCCNC(=O)COc1ncnc2scc(-c3ccc(F)cc3)c12	-	-	-	-	-	.	.	.
COc1cc(OC)cc(C(=O)OCC(=O)c2ccc(S(=O)(=O)N3CCCCC3)cc2)c1	-	-	-	96	-	-	-	-
CCOCC(=O)NC(=O)N1C[C@H]2CON(C)[C@H]2C[C@H]1c1ccc(OC)cc1	-	.	.	.	.	.	.	.
Cc1ccccc1NC(=O)c1onc2c1CCCC2	-	-	-	56	-	-	-	-
CCO[C@@H]1OC(C(=O)O)=C[C@H](c2ccc(C(F)(F)F)cc2)[C@H]1CCCO	-	-	-	-	-	.	.	.
O=c1c(-c2ccc(Oc3ccccc3)cc2)[n+]([O-])c2ccccc2n1OCc1ccccn1	-	-	-	95	-	-	-	-
COC(=O)C[C@H]1CC[C@@H]2[C@H](COc3ccc(NC(=O)c4ccccc4OC)cc3C(=O)N2C)O1	-	.	.	.	.	.	.	.
O=C(Cc1csc(Nc2nc(=S)[nH]c3ccccc23)n1)NCc1ccc(Cl)cc1	.	-	.	.	-	.	.	.
COc1ccccc1NC(=O)COc1ccc2c(c1)OCO2	-	-	-	59	-	-	-	-
COCCNC(=O)c1cccc(OC2CCN(Cc3ccc(C(=O)OC)cc3)CC2)c1	-	-	-	60	-	-	-	-
CCOC(=O)[C@@]12CCCC=C1N(CCc1ccc(Cl)cc1)C(=O)[C@H]2CC(=O)NCCCCc1ccccc1	-	.	.	.	.	.	.	.
COc1ccc(C2=[N+](C)CCn3cccc32)c(OC)c1	-	-	-	70	-	47	-	-
C#CCNC(=O)C[C@H]1C(=O)N(CCCOC)C2=CCCCC[C@]21C(=O)OC	-	.	.	.	.	.	.	.
CCNc1nc(CSc2ccccc2)nc2sc(C)c(C)c12	-	-	-	69	-	-	-	-
Cc1noc(NS(=O)(=O)c2ccc(N/C=C\C(=O)c3cccs3)cc2)c1C	-	-	-	-	-	.	.	.
Clc1ccc(-c2c[n+](Cc3cccc(Cl)c3)c3n2CCC3)cc1	-	-	-	-	-	51.1	28.9	-
COC(=O)[C@@]12CCCCC3=C1N(CCC3)C(=O)[C@H]2CC(=O)N1CCCCC1	-	.	.	.	.	.	.	.
SMILES	COUP-TFII inh	Jurkat NFkB inh	GalR3 antagonist	Gli-Sufu antag	697 NFkB inh	Gli-Sufu confirm	Gli cytotox	Wnt3a counter
S=C1NC[C@H](CC2CCCCC2)N1CC1CCCCC1	-	-	-	65.1	-	-	-	-
CC1(C)CC(=O)C=C(Nc2ccccc2NC(=O)c2cc(F)cc(F)c2)C1	-	.	.	.	.	.	.	.
N#C/C(=C\c1ccc(Sc2nc3ccccc3[nH]2)o1)c1ccccc1	-	-	-	-	-	.	.	.
COc1ccccc1N1CCN(C(=O)c2cc3sccc3n2C)CC1	-	-	-	92	-	-	-	-
Cc1ccc(S(=O)(=O)N(CC(O)CN2CCCCC2)c2ccccc2)cc1 (stereo not given)	-	-	-	57.6	-	-	-	-
CN1/C(=C/C(=S)NC(=O)C2(C)CC2(Cl)Cl)C(C)(C)c2ccccc21 (stereo not given)	-	-	-	60	-	-	26	-
CCOC(=O)N1CCN(C(=O)C[C@@H]2C(=O)N(CCc3ccc(Cl)cc3)/C3=C/CCCCC[C@@]32C(=O)OCC)CC1	-	.	.	.	.	.	.	.
COc1ccc(S(=O)(=O)N2CCN(C(=S)NCCc3ccccc3)CC2)cc1	-	-	-	-	-	.	.	.
CN1C(=O)c2cc(NC(=O)Cc3cccs3)ccc2OC[C@@H]2O[C@@H](CC(=O)N[C@H]3CCN(Cc4ccccc4)C3)CC[C@@H]21	-	.	.	.	.	.	.	.
O=C(NCCc1nc2ccccc2n1CCOc1cc(F)ccc1F)C1CCCCC1	-	.	.	.	.	.	.	.
Cc1csc(-c2cccnc2)n1	-	-	-	99	-	-	-	-
O=C([O-])c1cc(-c2ccccc2)cc(-c2ccccc2)[n+]1CCc1ccc(Cl)cc1	-	.	-	78	.	67	36	-
CC(C)(C)[C@H](NC(=O)c1cc(Cl)cc(Cl)c1)C(=O)N1CCC[C@H]1C(=O)N[C@H](C#N)CC(=O)O	-	.	.	.	.	.	.	.
Nn1c(SCC(=O)Nc2ccc(Br)cn2)nnc1-c1n[nH]c2c1CCC2	-	.	.	.	.	.	.	.
COc1cc(Br)cc(/C=N/N(CCO)C2=NS(=O)(=O)c3ccccc32)c1OC	-	-	-	64.0	-	-	-	-
C[C@H]1[C@@H](N(C)C)CC[C@@]23CCCN2C(=O)CCC[C@@H]13	-	.	.	.	.	.	.	.
c1cc2c(cc1CN1CCN(C3CCCCCC3)CC1)OCO2	-	-	-	-	-	.	.	.
Cc1ccc(S(=O)(=O)N2CCSC2)cc1C	-	-	-	55.6	-	-	-	-
Cc1ccc2oc(=O)c3cnn(CC(=O)NC4CCC(C)CC4)c3c2c1 (stereo not given)	-	-	.	-	-	-	-	-
Cc1cc(C)cc(-n2ccn(CC(=O)NCCc3ccccc3)c(=O)c2=O)c1	-	-	-	-	-	-	-	-
Cc1ccc(-c2nnc(SCC(=O)Nc3ccc(F)cc3F)n2Cc2ccco2)cc1	-	.	.	.	.	.	.	.
CCn1cc(C(=O)NCCc2ccccc2)c(=O)c2cc(S(=O)(=O)N(C)C)ccc21	-	-	-	-	-	.	.	.
CN(C)S(=O)(=O)c1cccc(-c2nn(-c3ccccc3)cc2/C=C(/C#N)C(=O)NCc2ccco2)c1	-	-	-	83	-	-	-	-
CCSc1nnc(C)n1-c1ccc(C(=O)O)cc1	-	-	-	95	-	-	-	-
O=C(NC1CCCc2c1cnn2-c1ccc(F)cc1F)c1cccs1 (stereo not given)	-	.	.	.	.	.	.	.
COc1ccccc1C(=O)N/C(=C\c1ccc(Br)cc1)C(=O)NCCC(=O)O	-	-	-	-	-	.	.	.
